Compound activity: PubChem, The Scripps Research Institute Molecular Screening Center
TCR CD3 inh – inhibitors of human TCR-CD3 interaction; TAMRA-labeled TCR probe fluorescence, biochemical; inhibition, % at 9.4 µM; hit rate 0.37% among 360,000; AID 651800; in the data active = inhibition above about 19%;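 note: recombinant mutant TCR 2C K166C tagged with TAMRA read by polarization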
PAFAH2 FP inh – PAFAH2 (human) inhibition; Q99487; recombinant PAFAH2, FP-rhodamine activity probe, fluorescence polarization; inhibition, % at 3.39 µM; hit rate 0.99% among 340,000;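 active = inhibition above the mean over all tested compounds plus 3 SD, cut at about 30% in these data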;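 note: inhibitors block probe labeling of enzyme so polarization drops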
pPAFAH FP inh – inhibitors of human plasma PAF acetylhydrolase (pPAFAH) | Q13093 | recombinant pPAFAH, FP-rhodamine probe fluorescence polarization | inhibition, % at 3.39 µM | hit rate 1.5% among 330,000;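 active = inhibition above the mean inhibition across the screen plus 3 SD, cut at about 25% in these data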;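 note: inhibitors block binding of the rhodamine activity-based probe so polarization drops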
PAFAH1B3 FP inh – blocks human PAF acetylhydrolase 1B catalytic subunit 3; recombinant PAFAH1B3, FP-rhodamine probe, fluorescence polarization; inhibition, % at 3.39 µM; Q15102; hit rate 0.28% among 340,000; AID 492972;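 active = inhibition above the screen-wide average of all tested compounds plus 3 SD, cut at about 25% in these data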
Target sequence (Q15102 whole entry, looked up): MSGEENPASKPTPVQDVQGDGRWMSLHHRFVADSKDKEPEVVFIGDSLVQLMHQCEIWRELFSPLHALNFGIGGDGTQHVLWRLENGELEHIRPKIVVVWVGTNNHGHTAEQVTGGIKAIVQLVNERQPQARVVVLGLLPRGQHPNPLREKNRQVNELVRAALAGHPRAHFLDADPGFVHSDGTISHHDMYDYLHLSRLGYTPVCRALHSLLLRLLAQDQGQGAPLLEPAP
PAFAH1B2 inh – PAFAH1B2 (human) inhibition; inhibition, % at 3.39 µM; P68402; recombinant PAFAH1B2, FP-rhodamine activity probe, fluorescence polarization; AID 492953; hit rate 1.2% among 340,000;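 active = inhibition above the mean of all tested compounds plus 3 SD, cut at about 24% in these data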
Target sequence (P68402 whole entry, looked up): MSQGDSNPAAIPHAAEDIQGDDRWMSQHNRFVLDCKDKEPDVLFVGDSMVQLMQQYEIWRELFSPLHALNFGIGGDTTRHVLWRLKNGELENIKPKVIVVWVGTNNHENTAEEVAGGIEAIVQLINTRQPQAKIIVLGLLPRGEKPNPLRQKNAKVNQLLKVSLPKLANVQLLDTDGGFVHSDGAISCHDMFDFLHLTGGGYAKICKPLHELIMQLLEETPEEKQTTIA
Hits are given with their value. The list is not random: actives were taken first. Their share in the collection is about 2.7%.

`O=c1[nH]c(CSc2nc3ccccc3s2)nc2cc(Cl)ccc12` gave TCR CD3 inh inactive and pPAFAH FP inh inactive.
Screening Cc1ccccc1NS(=O)(=O)c1ccc(-c2ccc(=O)[nH]n2)o1 returned TCR CD3 inh inactive, PAFAH2 FP inh inactive, pPAFAH FP inh inactive, PAFAH1B3 FP inh inactive and PAFAH1B2 inh inactive.
For Cc1cc(S(=O)(=O)NC(=O)[C@H]2O[C@@H](n3ccc(=O)[nH]c3=O)[C@H](O)[C@@H]2O)ccc1Br the results were TCR CD3 inh inactive.
`O=c1[nH]n2c(=O)c3c([nH]c2c1N=Nc1cccc(Cl)c1)CCCC3` gave TCR CD3 inh inactive, PAFAH2 FP inh 30, pPAFAH FP inh 31, PAFAH1B3 FP inh inactive and PAFAH1B2 inh 34.
For O=C(NNC(=S)NCc1ccco1)c1ccc(Cl)s1 the results were TCR CD3 inh inactive, PAFAH2 FP inh inactive, pPAFAH FP inh inactive, PAFAH1B3 FP inh inactive and PAFAH1B2 inh inactive.
For CCC1OC23CCCCC2C(C#N)(C(=N)O3)C1(C#N)C#N (stereo not given) the results were TCR CD3 inh inactive, PAFAH2 FP inh 48, pPAFAH FP inh inactive, PAFAH1B3 FP inh 33 and PAFAH1B2 inh 34.
COc1ccc(OC)c(NS(=O)(=O)c2ccc3[nH]c(=O)[nH]c3c2)c1 was read as TCR CD3 inh inactive.
Screening O=C(NC1CCCC1)[C@@H]1CCCN1C(=O)[C@H](Cc1cccnc1)NC(=O)N1CCOCC1 returned TCR CD3 inh inactive.
Screening NNC(=O)c1ccc2nc(-c3ccc(Br)cc3)cn2c1 returned TCR CD3 inh inactive, PAFAH2 FP inh inactive, pPAFAH FP inh inactive, PAFAH1B3 FP inh inactive and PAFAH1B2 inh inactive.
CCOC(=O)C1CCCN(C(=O)c2ccc3c(c2)OCO3)C1 (stereo not given) was read as TCR CD3 inh inactive, PAFAH2 FP inh inactive, pPAFAH FP inh inactive, PAFAH1B3 FP inh inactive and PAFAH1B2 inh inactive.
Screening O=S(=O)(c1ccc(F)cc1)n1cnc2ccccc21 returned TCR CD3 inh inactive, PAFAH2 FP inh inactive, pPAFAH FP inh inactive, PAFAH1B3 FP inh inactive and PAFAH1B2 inh 26.
For O=C(COC(=O)c1ccc([N+](=O)[O-])s1)NNC(=O)c1ccccc1 the results were PAFAH2 FP inh 36.0, pPAFAH FP inh inactive, PAFAH1B3 FP inh 35.6 and PAFAH1B2 inh inactive.
`Nc1cc(=O)[nH]c2ncnn12` gave TCR CD3 inh inactive, PAFAH2 FP inh inactive, PAFAH1B3 FP inh inactive and PAFAH1B2 inh inactive.
Screening Cc1ccc(S(=O)(=O)Nc2ccc(Nc3ccccc3)cc2)cc1 returned TCR CD3 inh inactive, PAFAH2 FP inh inactive, pPAFAH FP inh 29, PAFAH1B3 FP inh inactive and PAFAH1B2 inh inactive.
O=C(O)c1cccc(COc2ccc3c(c2)CCC3)c1 was read as TCR CD3 inh inactive, PAFAH2 FP inh inactive, pPAFAH FP inh inactive, PAFAH1B3 FP inh inactive and PAFAH1B2 inh 48.0.
`COc1cccc([C@@H]2CC=C(C(=O)O)[C@H](c3ccc(F)cc3)N2S(=O)(=O)c2ccc(C)cc2)c1` gave TCR CD3 inh inactive, PAFAH2 FP inh inactive, pPAFAH FP inh inactive, PAFAH1B3 FP inh inactive and PAFAH1B2 inh 26.
Screening COc1ccc2nc(SCC(N)=O)cc(C)c2c1 returned TCR CD3 inh inactive, PAFAH2 FP inh inactive, pPAFAH FP inh inactive, PAFAH1B3 FP inh inactive and PAFAH1B2 inh inactive.
CC(C)c1ccc(N2C(=O)CC(Sc3ncn[nH]3)C2=O)cc1 (stereo not given) was read as TCR CD3 inh inactive, PAFAH2 FP inh inactive, pPAFAH FP inh inactive, PAFAH1B3 FP inh inactive and PAFAH1B2 inh inactive.
`CCOC(=O)c1c(NC(=O)/C=C/C(=O)O)sc(C)c1-c1ccc(C(C)(C)C)cc1` gave TCR CD3 inh inactive, PAFAH2 FP inh inactive, pPAFAH FP inh 33, PAFAH1B3 FP inh inactive and PAFAH1B2 inh inactive.
O=S(=O)(O)c1cc(OS(=O)(=O)c2ccccc2)cc2ccccc12 was read as TCR CD3 inh inactive, PAFAH2 FP inh inactive, pPAFAH FP inh inactive, PAFAH1B3 FP inh inactive and PAFAH1B2 inh 30.5.
`Cn1nc([N+](=O)[O-])c(C(C#N)c2ccccn2)c(Cl)c1=O` (stereo not given) gave TCR CD3 inh inactive, PAFAH2 FP inh inactive, pPAFAH FP inh inactive, PAFAH1B3 FP inh inactive and PAFAH1B2 inh inactive.
For CC(=O)N1C[C@H]2CON(C)[C@H]2C[C@H]1c1ccccc1-c1ccccc1 the results were TCR CD3 inh inactive.
COc1ccc(S(=O)(=O)N2CCOCC2)cc1NC(=O)CN(C)Cc1c(F)cccc1Cl was read as TCR CD3 inh inactive, PAFAH2 FP inh inactive, pPAFAH FP inh inactive, PAFAH1B3 FP inh inactive and PAFAH1B2 inh inactive.
`CC(=O)N1C[C@@H](CO)[C@@H](N(C)C(=O)/C=C/c2ccccc2)C[C@H]1c1ccccc1` gave TCR CD3 inh inactive.
Cc1ccc(NS(=O)(=O)c2cccc(C(=O)Nc3cc(C)on3)c2)cc1 was read as TCR CD3 inh inactive, PAFAH2 FP inh inactive, pPAFAH FP inh 33.5, PAFAH1B3 FP inh inactive and PAFAH1B2 inh inactive.
Screening CC(=O)C[C@@H](O)CC(=O)[C@@H]1OC(=O)CCCCCCCCc2ccccc21 returned TCR CD3 inh inactive, PAFAH2 FP inh inactive, pPAFAH FP inh inactive, PAFAH1B3 FP inh inactive and PAFAH1B2 inh 28.
For CC(C)NC(=O)NC(=O)COC(=O)c1ccc(S(=O)(=O)Nc2ccccc2)cc1 the results were TCR CD3 inh inactive, PAFAH2 FP inh inactive, pPAFAH FP inh 25, PAFAH1B3 FP inh inactive and PAFAH1B2 inh inactive.
Screening Cc1cc(C)c(S(=O)(=O)/N=C2/C=C(SCC(=O)O)C(=O)c3ccccc32)cc1C returned PAFAH2 FP inh 30, PAFAH1B3 FP inh 37 and PAFAH1B2 inh inactive.
Screening Cc1cc2c(nc1C)CCCN2Cc1ccccc1C(F)(F)F returned TCR CD3 inh inactive.
COc1ccc(-c2c(C)nc3c(-c4ccccn4)cnn3c2N)cc1 was read as TCR CD3 inh inactive, PAFAH2 FP inh inactive, PAFAH1B3 FP inh inactive and PAFAH1B2 inh inactive.
For CN1CCN(c2ccccc2NC(=O)c2ccc(-c3ccccc3[N+](=O)[O-])o2)CC1 the results were TCR CD3 inh inactive, PAFAH2 FP inh inactive, pPAFAH FP inh inactive, PAFAH1B3 FP inh inactive and PAFAH1B2 inh inactive.
CC(=O)C[C@@H](O)CC(=O)[C@H]1OC(=O)CCCCCCCCc2ccccc21 was read as TCR CD3 inh inactive, PAFAH2 FP inh inactive, pPAFAH FP inh inactive, PAFAH1B3 FP inh inactive and PAFAH1B2 inh 43.
`CCOP(=O)(Nc1cccc2oc(=O)c3ccccc3c12)OCC` gave TCR CD3 inh inactive, PAFAH2 FP inh inactive, PAFAH1B3 FP inh inactive and PAFAH1B2 inh inactive.
For O=S(=O)(c1ccc(Cl)cc1)N1CCN2CCCC2C1 (stereo not given) the results were TCR CD3 inh inactive, PAFAH2 FP inh inactive, pPAFAH FP inh inactive, PAFAH1B3 FP inh inactive and PAFAH1B2 inh 27.3.
